Screens as filed in PubChem.
uPA generation: qHTS for Inhibitors of Cell Surface uPA Generation | AID 540303, 2011 | cell surface uPA generation assay, qHTS | Potency, µM (series often up to 38.3 µM), for the others: at the highest dose activity change, negative = inhibition, hits mostly inhibitors | 0.31% of 330,000 active; active = well fitted inhibition curve with a large enough effect; inconclusive = small, poorly fitted or top-dose-only effect; inactive = no such curve, though single readings can be large or run the other way; tested in mouse RAW 264.7 cells; note: potency is the fitted concentration of half-maximal effect; % is set by controls: 0 for no effect and ±100 for the full control effect; nearly all actives have a fitted effect of over 55% in size
TDP1 block: qHTS Assay for Inhibitors of Tyrosyl-DNA Phosphodiesterase (TDP1). Tyrosyl-DNA phosphodiesterase 1 (Homo sapiens), Q9NUW8. recombinant TDP1, AlphaScreen DNA substrate cleavage. Potency, µM (titrated, usually from 130 µM), inactives show top-dose activity change, negative = inhibition, actives largely listed as inhibitors. 0.28% of 350,000 active. AID 485290, 2010; note: potency is the fitted concentration of half-maximal effect; % is set by controls: 0 for no effect and ±100 for the full control effect; nearly all actives have a fitted effect of over 40% in size
Target sequence (Q9NUW8 whole entry, looked up): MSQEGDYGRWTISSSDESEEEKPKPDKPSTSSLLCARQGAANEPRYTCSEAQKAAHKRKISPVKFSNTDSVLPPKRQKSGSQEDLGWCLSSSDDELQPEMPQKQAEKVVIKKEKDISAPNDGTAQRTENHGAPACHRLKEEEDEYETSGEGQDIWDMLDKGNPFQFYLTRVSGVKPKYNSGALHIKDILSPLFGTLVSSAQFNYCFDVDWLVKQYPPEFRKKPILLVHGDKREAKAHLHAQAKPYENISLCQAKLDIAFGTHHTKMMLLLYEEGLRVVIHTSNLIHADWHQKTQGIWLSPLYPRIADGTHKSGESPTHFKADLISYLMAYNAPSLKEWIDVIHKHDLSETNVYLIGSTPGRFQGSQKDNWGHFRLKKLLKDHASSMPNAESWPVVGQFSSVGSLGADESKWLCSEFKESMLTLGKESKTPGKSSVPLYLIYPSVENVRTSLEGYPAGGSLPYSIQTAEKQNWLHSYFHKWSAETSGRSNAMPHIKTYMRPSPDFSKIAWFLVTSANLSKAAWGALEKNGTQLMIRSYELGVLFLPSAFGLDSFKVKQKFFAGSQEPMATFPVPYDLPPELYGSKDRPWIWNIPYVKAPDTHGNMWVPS
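Tdp1 1 nM final; 15 min RT w/ cpd; substrate 15 nM, 5 min; beads 10 ug/ml, 10 min; AlphaScreen read. Neg ctrl: no enzyme.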
DT40 TDP1 CPT: qHTS for Inhibitors of human tyrosyl-DNA phosphodiesterase 1 (TDP1): qHTS in cells in presence of CPT; 12% of 420,000 active; Potency, µM (top dose mostly 46.2 µM), for the others: at the top dose activity change, negative = growth inhibition, most hits filed as inhibitors; chicken DT40 Tdp1-/-;hTDP1 cells + 20 nM CPT, ATP luminescence, 48 h; AID 686979, 2013; note: potency is the fitted concentration of half-maximal effect; % is set by controls: 0 for no effect and ±100 for the full control effect; nearly all actives have a fitted effect of over 55% in size
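Cell growth measured by CellTiter-Glo luminescence after a minimum 48 h, 37 C compound exposure with 20 nM CPT in Tdp1-knockout DT40 cells stably expressing hTDP1, seeded 400/well; qHTS titration format.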
DT40 TDP1 no CPT: qHTS for Inhibitors of human tyrosyl-DNA phosphodiesterase 1 (TDP1): qHTS in cells in absence of CPT. 15% of 420,000 active. DT40 Tdp1-/- hTDP1 cells, no CPT, ATP luminescence, 48 h. Potency, µM (highest dose often 46.2 µM), inactives show at the highest dose activity change, negative = growth inhibition, actives largely listed as inhibitors; note: potency is the fitted concentration of half-maximal effect; % is set by controls: 0 for no effect and ±100 for the full control effect; nearly all actives have a fitted effect of over 55% in size
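Readout: luminescence from CellTiter-Glo after 30 min in the dark at RT. Cells: DT40 Tdp1-/- with stable hTDP1, 400/well. Exposure: compounds alone, ≥48 hr, 37 °C.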
miR-21 reporter: qHTS Assay for Modulators of miRNAs and/orActivators of miR-21; HeLa miR-21 FLuc reporter, luciferase, 48 h; Potency, µM (doses to about 38.3 µM), without a hit: top-dose activity change, positive = activation, most hits filed as activators; 340,000 tested, under 10 active; AID 2288, 2010;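 note: % of control where 0% means no effect; miR-21 action dims this reporter so a rising signal means less miR-21 action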
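HeLa miR-21-FLuc reporter line, endogenous miR-21; 2000 cells/well in DMEM/10% FBS; compound titration up to ~40uM final, 48 h, 37 degree Celsius; luciferase detection reagent, 15 min lysis, CCD luminescence.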
* = called active by the depositor; ? = inconclusive; . = no result given; [ ] = another dose, or the depositor's remark. Compounds with a hit are over-represented: about 16% of the library has one in this group of screens. Unless noted, calls come from the whole dose curve; as a rule, active = well fitted curve in the direction sought with a large enough effect; inconclusive = small, poorly fitted or top-dose-only effect, or another doubt; inactive = no such curve, though single readings can be large; an effect the other way counts as inactive or inconclusive.

SMILES	uPA generation	TDP1 block	DT40 TDP1 CPT	DT40 TDP1 no CPT	miR-21 reporter
CC(C)(C)NC(=O)CN(C(=O)CS(=O)CC(=O)Nc1ccc(F)cc1)c1ccccc1F (stereo not drawn)	3%	6%	-3%	15%	0%
Nc1ncnc2c1ncn2C1OCC(O)C1O (stereo not drawn)	.	.	18µM*	13µM*	.
COCCn1c(=O)c(-c2ccc(F)c(F)c2)nc2cncnc21	.	.	-4%	-4%	.
COc1cc([N+](=O)[O-])ccc1-c1ccc(/C=N/NC(=O)c2ccccc2O)o1	.	-4%	.	.	-15%
CC(C)=CCCC(C)CN1CCC(N2CCC(C(=O)N3CCOCC3)CC2)CC1 (stereo not drawn)	-18%	4%	?	?	0%
CCOC(=O)c1c(C)n(CC(O)c2ccccc2)c2ccc(O)cc12 (stereo not drawn)	5%	3%	?	18µM*	3%
CN(C)CC/C=C1\c2ccccc2Sc2cc(F)c(Cl)cc21	3%	.	16µM*	16µM*	.
Cc1ccc(NC(=O)CSc2nc(O)cc(=O)n2-c2ccc(C)cc2)cc1	10%	8%	-4%	-12%	-4%
Cc1ccc(S(=O)(=O)NC(CC(C)C)C(=O)N2CCN(C/C=C/c3ccccc3)CC2)cc1 (stereo not drawn)	14%	1%	16µM*	16µM*	.
COC(=O)Cc1c(C)c2ccc(OC3CCCCC3=O)c(C)c2oc1=O (stereo not drawn)	-10%	.	?	18µM*	-5%
COc1ccc(CNCc2ccncc2)c(OC)c1	0%	.	7%	-22%	3%
COc1ccc(/C=C/c2nc3cc(-c4ccccc4)ccc3o2)cc1O	0%	-5%	9.2µM*	9.2µM*	0%
Oc1c(N=Nc2nn[nH]n2)ccc2ccccc12	.	.	16µM*	16µM*	.
O=C(Cc1ccc(Cl)cc1)Nc1ccccc1N1CCOCC1	3%	0%	?	16µM*	-4%
O=C(CCC(=O)N1CCOc2ccccc21)N1CCCCC1	-30%	.	?	-23%	-1%
Cc1ccn2c(Nc3c(C)cccc3C)c(-c3ccc(Cl)s3)nc2c1	.	0%[12.3 µM]	13µM*	18µM*	13%
O=C1c2ccccc2C(Nc2ccc(-c3nc4ccccc4[nH]3)cc2)N1Cc1ccco1 (stereo not drawn)	-1%	3%	?	18µM*	1%
Cc1cc(C)c2sc(N(CCCN(C)C)C(=O)c3ccc(S(=O)(=O)N4CCc5ccccc5C4)cc3)nc2c1	.	6%	.	.	.
Cc1nc2c(c(=O)c3ccccc3n2C)c(=O)n1-c1ccc(F)cc1	15%	0%	-5%	?	1%
CN(C)c1ccc(/C=C/c2c(F)cnc3ccccc23)cc1	.	.	7.9µM*	3.2µM*	.
CC(=O)N/N=C/c1ccc([N+](=O)[O-])o1	.	.	?	21µM*	.
Cc1ccc(CNC(=O)CCCCCNC(=O)N2CCn3c2nc2ccccc23)cc1	1%	0%	18µM*	?	-3%
O=C(/C=C/c1ccccc1)Nc1ccc(S(=O)(=O)N2CCOCC2)cc1	-10%	.	-18%	-18%	.
COC(=O)CSc1nc2sc3c(c2c(=O)n1-c1ccccc1C)CC(C)(C)OC3	.	.	.	.	-3%
CC(C)C(=O)N1CCN(c2ccccc2NC(=O)c2ccco2)CC1	.	.	-10%	?	5%
SMILES	uPA generation	TDP1 block	DT40 TDP1 CPT	DT40 TDP1 no CPT	miR-21 reporter
CCCCn1cc(S(=O)(=O)c2ccc(F)cc2)c(=O)c2ccccc21	.	6%	?	?	0%
COCCN1C[C@@H](CO)O[C@@H](n2cnc3c(N4CCN(C)CC4)ncnc32)C1	.	.	3%	18%	.
CCCOc1ccc(-c2cccc(NS(=O)(=O)c3ccc(CC)cc3)c2)nn1	.	3%	16µM*	18µM*	5%
COc1cc(C(=O)NCCOc2cc(C)cc(C)c2)cc(OC)c1OC	2.5µM*	.	4.1µM*	2.9µM*	18%
Cc1nc(CN2CCN(Cc3nc(C(c4ccccc4)c4ccccc4)no3)CC2)cs1	-3%	3%	7.3µM*	10µM*	1%
O=C(Nc1ccccc1)C1=C[C@@H](c2ccccc2)C[C@@H](OCc2ccc(CO)cc2)O1	-8%	5%	?	-20%	-44%
COc1ccc(S(=O)(=O)NCCc2ccc(F)cc2)cc1	-1%	7%	-10%	-11%	-4%
Cc1c2cnn(CC(=O)N3CCCCC3)c(=O)c2c(C)n1Cc1ccc(F)cc1	.	0%	?	?	-15%
O=C(Nc1ccc(Cl)cc1)N1N=CCC1c1ccccc1 (stereo not drawn)	6%	.	18%	-17%	-15%
CCCC(=O)Nc1ccc2c(c1)C(=O)N(C)C[C@@H](OC)[C@H](C)CN(Cc1ccc(-c3ccccn3)cc1)[C@@H](C)CO2	.	.	?	23µM*	.
CCOC(=O)c1sc(NC(=O)CN2C(=O)NC3(CCC(C)CC3)C2=O)c(C(=O)OCC)c1C (stereo not drawn)	-7%	0%	-56%	-58%	.
CCN(CC)S(=O)(=O)c1cccc(NC(=O)COc2ccc(C#N)cc2OC)c1	-11%	1%	?	23µM*	-8%
COCCN1C[C@@H](CO)O[C@@H](n2cnc3c(N4CCOCC4)ncnc32)C1	.	.	-24%	-4%	.
CCOc1ccc(NC(=O)CSc2ccc(-c3sc(-c4ccccc4)nc3C)nn2)cc1	.	3%	-88%	?	1%
Cc1cnc(SCc2ccccn2)nc1C1CCCN(Cc2ccsc2)C1 (stereo not drawn)	.	.	15µM*	15µM*	.
CCOC(=O)N1CCN(Cc2ccc(F)cc2F)CC1	6%	-14%	-4%	-20%	-5%
NC1=NC[C@H](c2ccccc2)N1CCc1cc(C(F)(F)F)cc(C(F)(F)F)c1	-8%	2%	18µM*	21µM*	?
C=CC[C@@H](CC(=O)NCCO)C(=O)NC[C@H](OC(=O)[C@@H](CC=C)CC(=O)OC(C)(C)C)c1ccccc1	4%	0%	?	?	.
CC(=O)Nc1ccc(NC(=O)C2CCN(c3c(Cc4ccccc4)c(C)nc4ncnn34)CC2)cc1	-5%	.	?	-28%	.
COc1cccc(CNCCSc2nnnn2C)c1OCc1ccc(F)cc1	.	3%	?	21µM*	-2%
COc1cc(/C=C2/SC(=O)NC2=O)ccc1OCc1ccccc1	?	.	-18%	?	-27%
